HSP90 refold inh = blocks HSP90-mediated luciferase refolding in reticulocyte lysate. Rabbit reticulocyte lysate, luciferase refolding luminescence, 3 h. inhibition, % at 5.6 µM. actives 0.91% (n = 290,000). AID 1789;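 active = inhibition above the screen-wide mean plus 3 SD, computed separately per campaign, cut at about 16% in these data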;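 note: 0% = DMSO wells and 100% = 60 µM geldanamycin wells; inhibitors lower the luminescence because luciferase stays unfolded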
aSyn 5UTR inh = MLPCN primary screen, SNCA 5' untranslated region; alpha-synuclein 5'UTR reporter, inhibitor activity; actives 0.82% (n = 300,000); inhibition, % (tested at 7.5 µM); in the data active = inhibition above about 60%; inconclusive = no clear call, values can overlap the other calls;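 note: H4 neuroglioblastoma cells stably carrying SNCA 5'UTR luciferase fusion; 0% = DMSO wells and 100% = positive control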
HIF-2a inh = blocks HIF-2a reporter activity | 786-0 RCC cells HIF-2a reporter, luciferase luminescence, overnight | inhibition, % at 18.8 µM | actives 0.72% (n = 360,000);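 active = inhibition of the luminescence signal of 40% or more relative to plate controls, in a single-dose primary screen at 18.75 µM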
TROY signal inh = inhibitors of TROY-dependent NF-kB signaling; AID 1347056; inhibition, % at 10 µM; actives 0.98% (n = 360,000); Q293 LMP1-TROYcd NF-kB luciferase reporter, 4 h;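 active = compounds whose plate-normalised and pattern-corrected inhibition of the luciferase reporter signal at the single screening dose is 50% or more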
TWEAK Fn14 block = TWEAK-Fn14 signaling inhibition; inhibition, % at 10 µM; TWEAK-stimulated Fn14 reporter cells, luciferase luminescence, 8 h; actives 2% (n = 360,000); in the data active = inhibition above about 50%
C8 TRAIL sens = sensitizes caspase-8 expressing cells to TRAIL | AID 624354 | NB7+C8 cells + TRAIL, ATPlite viability luminescence | inhibition (viability loss, TRAIL sensitization), % at 10 µM | actives 1% (n = 360,000);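 active = compounds causing at least 50% loss of cell viability in the single-dose screen, relative to plate controls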
Mdm2 MdmX conf = confirmation of inhibitors of human Mdm2/MdmX interaction, set 2 | shares compounds with HIF-2a inh | SaOS-2 split-luciferase Mdm2/MdmX complementation, luminescence | inhibition, % at 8 µM | actives 99% (n = 740) | AID 504601;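 active = mean inhibition of the luminescence signal across two replicates at or above 26 percent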
Target sequence (O15151 whole entry, looked up): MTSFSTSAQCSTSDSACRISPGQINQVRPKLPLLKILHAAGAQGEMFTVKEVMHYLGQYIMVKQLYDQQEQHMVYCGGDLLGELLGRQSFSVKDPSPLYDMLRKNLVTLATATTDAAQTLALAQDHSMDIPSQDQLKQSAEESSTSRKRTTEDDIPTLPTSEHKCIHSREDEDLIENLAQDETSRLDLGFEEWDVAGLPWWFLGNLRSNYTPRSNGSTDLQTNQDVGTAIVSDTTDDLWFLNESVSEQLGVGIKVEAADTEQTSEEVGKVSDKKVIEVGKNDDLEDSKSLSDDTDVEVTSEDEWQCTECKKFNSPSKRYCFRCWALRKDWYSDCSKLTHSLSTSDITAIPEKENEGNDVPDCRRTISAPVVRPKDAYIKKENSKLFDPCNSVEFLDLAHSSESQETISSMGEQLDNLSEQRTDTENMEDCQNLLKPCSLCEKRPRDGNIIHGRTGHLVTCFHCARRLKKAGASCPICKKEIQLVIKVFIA
Target sequence (Q00987 whole entry, looked up): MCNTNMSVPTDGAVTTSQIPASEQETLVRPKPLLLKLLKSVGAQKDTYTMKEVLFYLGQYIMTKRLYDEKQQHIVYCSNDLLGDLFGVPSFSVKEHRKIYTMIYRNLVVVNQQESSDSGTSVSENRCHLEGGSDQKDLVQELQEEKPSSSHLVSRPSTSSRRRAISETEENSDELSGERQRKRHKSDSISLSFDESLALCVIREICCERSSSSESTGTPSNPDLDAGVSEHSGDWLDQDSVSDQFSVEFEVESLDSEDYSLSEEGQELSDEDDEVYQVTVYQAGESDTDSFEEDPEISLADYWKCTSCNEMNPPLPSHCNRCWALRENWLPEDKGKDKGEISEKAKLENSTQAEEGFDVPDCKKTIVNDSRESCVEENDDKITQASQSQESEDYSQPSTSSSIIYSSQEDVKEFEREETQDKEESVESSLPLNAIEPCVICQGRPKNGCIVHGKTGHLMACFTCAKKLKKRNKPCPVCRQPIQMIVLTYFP
HIF-2a inh conf = confirmation of HIF-2a inhibitors; shares compounds with HIF-2a inh; 786-0 RCC cells, HIF-2a luciferase reporter luminescence, overnight; inhibition, % at 18.8 µM; actives 56% (n = 1,800);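 active = mean inhibition across four replicates of at least 40 percent at the single tested concentration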
HIF-1a counter = inhibits HIF-1a reporter, a counter-screen for HIF-2a inhibitors; shares compounds with HIF-2a inh; MiaPaCa-2 HIF-1a luciferase reporter, desferoxamine, overnight; inhibition, % at 18.8 µM; actives 72% (n = 1,800);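 active = mean inhibition of the reporter signal across four replicates at the single tested dose of 50% or more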
* hit, by the source's call; ? = inconclusive; . = no result given. Rows were chosen to be rich in hits. Some 3.9% of all compounds tested hit in one or more screens of this group.

SMILES	HSP90 refold inh	aSyn 5UTR inh	HIF-2a inh	TROY signal inh	TWEAK Fn14 block	C8 TRAIL sens	HIF-2a inh conf	HIF-1a counter	others
CC(=O)Nc1ccc(NC(=O)c2ccc(S(=O)(=O)N(C)c3ccccc3)cc2)cc1	.	.	23	20	3	7	.	.
CC1(C)Cc2c(sc(NC(=O)c3ccccc3)c2C(=O)O)CO1	9	-74	-202	12	35	25	.	.
O=c1[nH][nH]c2c1[C@H](c1ccc(F)cc1)O[C@H](CCc1ccccc1)C2	.	.	15	-3	-7	-4	.	.
C=C1[C@@H](O)[C@H](Cc2ccccc2)N(Cc2ccccc2Br)S1(=O)=O	.	.	71*	24	67*	28	55*	106*
CSc1ccc(/C=C(\C#N)C(=O)NC2CCCCC2C)cc1 (stereo not drawn)	2	-9	-2	-11	35	-6	.	.
CCN1CCN(CC(=O)N2N=C(c3cccs3)CC2c2ccc(OC)c(OC)c2)C(=O)C1=O (stereo not drawn)	-3	-4	10	4	35	21	.	.
O=[N+]([O-])C1C(c2ccccc2)C12c1ccccc1-c1ccccc12 (stereo not drawn)	.	.	49*	-1	57*	30	43*	-11
COc1ccc(COC(=O)CNC(=O)C2CCCCC2)cc1F	.	.	-11	-22	38	-18	.	.
CC(=O)Nc1ccc(SCC(=O)c2cc(C)n(Cc3cccs3)c2C)cc1	3	68*	71*	38	93*	39	82*	89*
COC(=O)c1c(-c2ccccc2)csc1NC(=O)c1c(-c2ccccc2)noc1C	4	65*	-4	-18	5	36	.	.	Mdm2 MdmX conf=99*
CCOC(=O)COc1ccc(S(=O)(=O)N2CCN(c3ccccc3F)CC2)cc1	3	2	47*	6	1	-10	13	-1
CC1CCCC(NC(=O)COC(=O)COc2cccc(F)c2)C1C (stereo not drawn)	.	.	19	-3	-1	-17	.	.
O=C(NC1CCCCC1)C(c1cccnc1)N(C(=O)CCl)c1cccc(Cl)c1 (stereo not drawn)	6	-81	62*	9	44	98*	98*	106*	Mdm2 MdmX conf=103*
CCCCn1nnnc1C(c1cc2ccccc2o1)N1CCCN(C(=O)OC(C)(C)C)CC1 (stereo not drawn)	.	.	10	7	15	3	.	.
CSc1nnc(NC(=O)c2nc(S(=O)(=O)Cc3ccccc3F)ncc2Cl)s1	1	-9	68*	7	97*	81*	24	106*	Mdm2 MdmX conf=102*
COc1cccc(-c2cc(NC=O)c3ncc(-c4ccc(C(C)=O)cc4)n3c2)c1	.	.	-61	27	32	16	.	.
Cc1ccc(C)c(-n2nnc3ccccc3c2=O)c1	.	.	5	-33	-2	-4	.	.
COc1cc(F)ccc1-c1cc(C(=O)NCc2ccc(C(F)(F)F)cc2)[nH]n1	.	.	-13	3	-31	4	.	.
COc1ccc(C(=O)/C=C/C(=O)N(CC(=O)NC2CCCCC2)Cc2ccccc2OC)c(O)c1	-6	-36	81*	91*	91*	26	89*	105*
O=C(O)CCC(=O)N1CCN(c2cccc(Cl)c2)CC1	-5	7	22	15	12	-9	.	.
C[C@@H]1CN([C@@H](C)CO)C(=O)CCCn2nncc2CO[C@H]1CN(C)C(=O)c1ccccc1	.	.	0	-2	4	-3	.	.
Cc1ccc(NC(=O)c2ccc(N3CCOCC3)c([N+](=O)[O-])c2)cc1S(=O)(=O)N1CCOCC1	3	27	51*	39	45	31	3	59*
CCN1CCN(c2ncnc3c2cnn3-c2ccccc2)CC1	-4	-98	-232	-63	-15	6	.	.
O=Nc1c(O)ccc2cc(S(=O)(=O)O)ccc12	.	.	76*	-13	22	-4	82*	12
O=C(Nc1cccc(C(F)(F)F)c1)C1CC(=O)N(Cc2ccco2)C1 (stereo not drawn)	.	.	-2	-2	14	10	.	.
SMILES	HSP90 refold inh	aSyn 5UTR inh	HIF-2a inh	TROY signal inh	TWEAK Fn14 block	C8 TRAIL sens	HIF-2a inh conf	HIF-1a counter	others
CC(=O)Nc1ccc(NCc2cccs2)cc1	2	-30	-15	0	5	4	.	.
COc1ccc(-c2oc3c(OC)c(OC)c(OC)c(O)c3c(=O)c2OC)cc1OC	-4	17	-5	3	6	26	.	.	Mdm2 MdmX conf=74*
O=C(c1ccccc1)N1CCSc2sccc2C1=O	8	97*	65*	-40	-4	8	71*	-16
Cc1cc(/C=N/NC(N)=S)c(C)n1-c1ccc(Br)cc1	7	6	-6	-2	12	-8	.	.
Cc1ccccc1-n1c(-c2ccco2)n[nH]c1=S	0	29	2	7	10	-5	.	.
Cc1c(C#N)c(N)nc2c3c(sc12)NC(=O)CC3c1ccc(Cl)cc1 (stereo not drawn)	2	48	40*	11	15	-2	18	17
Cn1cnc([N+](=O)[O-])c1S(=O)(=O)Oc1ccc(Cl)cc1	.	.	81*	47	15	19	30	26
N#Cc1cc2c(nc1SC1CC(=O)N(c3ccccc3)C1=O)CCC2 (stereo not drawn)	3	.	59*	83*	100*	26	83*	63*
O=C(/C=C/c1ccco1)Nc1cc(Cl)ccc1C(=O)O	-1	0	-40	-5	-7	-3	.	.
COC(=O)[C@@]12C[C@@H](CC(=O)NCC34CC5CC(CC(C5)C3)C4)C(=O)N(CCc3ccc(OC)c(OC)c3)C1=CCC(C)(C)C2	.	.	-6	.	.	25	.	.
CC(=O)N1CCN(C(=O)c2cccc(S(=O)(=O)N3c4ccccc4CC3C)c2)CC1 (stereo not drawn)	.	.	7	5	-2	-5	.	.
c1ccc(CN2CCC(Nc3nc(-c4cccnc4)nc4ccccc34)CC2)cc1	-1	-83	42*	-2	-87	-1	21	79*
OC(COc1ccc(CNCCc2ccc(C(F)(F)F)cc2)cc1)CN1CCCCC1 (stereo not drawn)	2	82*	23	-5	-10	9	.	.	Mdm2 MdmX conf=104*
CCCc1c(-c2ccc(F)cc2F)ncn1Cc1ccccc1OC	.	.	-3	17	-14	18	.	.
CC1(c2nnnn2-c2ccc3c(c2)OCCO3)CCC(=O)N1CCOc1ccccc1 (stereo not drawn)	.	.	-2	20	41	-8	.	.
O=C(NCc1ccc2c(c1)OCO2)c1ccc2c(c1)OCCO2	3	-20	-125	-44	-27	-3	.	.
